The results in this text go back to PubChem BioAssay (NCI).

Experiment [1] in a line: NCI Yeast Anticancer Drug Screen. Data for the rad50 strain (AID 155).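 Further: 0% = growth of vehicle-only cultures of the same strain.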 The note with it: S. cerevisiae rad50 strain growth inhibition, stronger effect = higher value. In outline: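 Compounds were tested on a yeast strain with an engineered DNA damage repair alteration; the reported value is growth inhibition normalised to vehicle treatment.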
Experiment [2] is described as follows: NCI Yeast Anticancer Drug Screen. Data for the mec2-1 strain (AID 157). The conditions noted are these: S. cerevisiae mec2-1 strain, stronger effect = higher value. Put shortly: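 Cells of the genetically defined mec2-1 yeast strain are incubated with test compound. Inhibition of growth is calculated against vehicle-treated controls.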
Experiment [3] is described as follows: NCI Yeast Anticancer Drug Screen. Data for the sgs1 mgt1 strain (AID 161).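 Further: 0% = growth of cultures given vehicle only.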 The conditions noted are these: S. cerevisiae sgs1 mgt1 strain, stronger effect = higher value. In outline: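 Mutant yeast exposed to compound; growth scored against vehicle-only wells.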
A short description of experiment [4]: NCI Yeast Anticancer Drug Screen. Data for the cln2 rad14 strain (AID 165).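 Further: 0% = growth equal to vehicle treated cultures.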 The conditions noted are these: S. cerevisiae cln2 rad14 strain, stronger effect = higher value. In outline:
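The screen exposed genetically defined yeast (cln2 rad14) to test compounds and scored growth inhibition relative to vehicle-treated controls.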

Experiment [5] can be described thus: NCI Yeast Anticancer Drug Screen. Data for the bub3 strain (AID 167). The conditions noted are these: S. cerevisiae bub3 mutant strain, stronger effect = higher value. Put shortly:
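Growth of a checkpoint-deficient yeast mutant is measured after compound exposure. Values represent inhibition relative to vehicle.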

The nature of experiment [6]: NCI Yeast Anticancer Drug Screen. Data for the mlh1 rad18 strain (AID 175). The conditions noted are these: S. cerevisiae mlh1 rad18 strain growth inhibition, stronger effect = higher value. Put shortly:
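Compound-treated yeast growth, normalised to vehicle controls. Strain bears defined DNA repair mutations.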

The mark [7] stands for this setting: at 5.0 µM (retest, dose inferred, filed as 0.5).
Setting [8] is: at 50.0 µM (retest, dose inferred, filed as 5.0).

About 79,000 compounds went through this panel and 15% of them were active in at least one assay; those are over-represented in the sample as a whole. Unmarked numbers belong to inactive results. Activity calls are given as the source filed them. No stated cut-off is given here; in the data, active means growth inhibition above about 70%; inactive means the rest.

As to `CCOP(=O)(CCCOc1cc(Cl)c(Cl)cc1Cl)OCC`, the growth inhibition in experiment [1] (setting [7]) was 1%; in experiment [1] (setting [8]), 99% (active); in experiment [1] (at 50.0 µM) it was 98.7% (active); in experiment [2] (setting [7]) it was 2%; in experiment [2] (setting [8]), 99% (active); in experiment [2] (at 50.0 µM), 98.9% (active). The growth inhibition in experiment [3] (setting [7]) was 14%; in experiment [3] (setting [8]), 100% (active); in experiment [3] (at 50.0 µM), 99% (active); in experiment [4] (setting [7]), 7%; in experiment [4] (setting [8]), 99% (active); in experiment [4] (at 50.0 µM), 93.7% (active). The growth inhibition in experiment [5] (setting [7]) is 6%; in experiment [5] (setting [8]), 99% (active); in experiment [5] (at 50.0 µM), 94.2% (active); in experiment [6] (setting [7]), 2%; in experiment [6] (setting [8]), 99% (active); in experiment [6] (at 50.0 µM), 98.6% (active).
As for `CCN(CC)CC(C)(C)C(=O)/C=C/c1ccc(Cl)c(Cl)c1`, the growth inhibition in experiment [1] (setting [7]) was 6%; in experiment [1] (setting [8]) it was 98% (active); in experiment [1] (at 50.0 µM), 97.9% (active); in experiment [2] (setting [7]), 9%; in experiment [2] (setting [8]), 98% (active); in experiment [2] (at 50.0 µM) it was 99.2% (active). Besides, the growth inhibition was 18% in experiment [3] (setting [7]); 94% (active) in experiment [3] (setting [8]); 98% (active) in experiment [3] (at 50.0 µM); 4% in experiment [4] (setting [7]); 97% (active) in experiment [4] (setting [8]); 89.2% (active) in experiment [4] (at 50.0 µM). Moreover, the growth inhibition in experiment [5] (setting [7]) was 1%; in experiment [5] (setting [8]), 98% (active); in experiment [5] (at 50.0 µM), 98.8% (active); in experiment [6] (setting [7]), 8%; in experiment [6] (setting [8]) it was 97% (active); in experiment [6] (at 50.0 µM) it was 99% (active).
Turning to `O=Nc1cc(-c2ccccc2)c2ccccc2c1O`, the growth inhibition in experiment [1] (setting [7]) is 14%; in experiment [1] (setting [8]), 86% (active); in experiment [1] (at 50.0 µM) it was -2.65%; in experiment [2] (setting [7]) it was 14%; in experiment [2] (setting [8]), 96% (active); in experiment [2] (at 50.0 µM) it was 31.9%. In addition, the growth inhibition in experiment [3] (setting [7]) is 6%; in experiment [3] (setting [8]), 93% (active); in experiment [3] (at 50.0 µM), -10.4%; in experiment [4] (setting [7]), 15%; in experiment [4] (setting [8]), 97% (active); in experiment [4] (at 50.0 µM) it was 97.5% (active). For the same compound, the growth inhibition is 22% in experiment [5] (setting [7]); 95% (active) in experiment [5] (setting [8]); 97.4% (active) in experiment [5] (at 50.0 µM); 23% in experiment [6] (setting [7]); 96% (active) in experiment [6] (setting [8]); 2.45% in experiment [6] (at 50.0 µM).
Regarding `CCOC(=O)c1c(Cl)c(CC)c(N=[N+]=[N-])n2c1nc1ccccc12`, the growth inhibition in experiment [1] (setting [7]) was 8%; in experiment [1] (setting [8]) it was 73% (active); in experiment [1] (at 50.0 µM), 58.9%; in experiment [2] (setting [7]), 8%; in experiment [2] (setting [8]) it was 79% (active); in experiment [2] (at 50.0 µM) it was 56.9%. For the same compound, the growth inhibition in experiment [3] (setting [7]) was 10%; in experiment [3] (setting [8]) it was 73% (active); in experiment [3] (at 50.0 µM) it was 60.1%; in experiment [4] (setting [7]) it was 0%; in experiment [4] (setting [8]) it was 63%; in experiment [4] (at 50.0 µM), 69.6%. The growth inhibition in experiment [5] (setting [7]) is 1%; in experiment [5] (setting [8]) it was 74% (active); in experiment [5] (at 50.0 µM) it was 55%; in experiment [6] (setting [7]) it was 9%; in experiment [6] (setting [8]), 80% (active); in experiment [6] (at 50.0 µM), 64.6%.
As for `CC(C(O)c1ccccc1)[N+](=O)[O-]` (stereo not given), the growth inhibition was 67% in experiment [1] (setting [7]); 96% (active) in experiment [1] (setting [8]); 97% (active) in experiment [1] (at 50.0 µM); 8% in experiment [2] (setting [7]); 41% in experiment [2] (setting [8]); 29.2% in experiment [2] (at 50.0 µM). For the same compound, the growth inhibition in experiment [3] (setting [7]) was 6%; in experiment [3] (setting [8]) it was 53%; in experiment [3] (at 50.0 µM), 55.1%; in experiment [4] (setting [7]), 3%; in experiment [4] (setting [8]) it was 63%; in experiment [4] (at 50.0 µM), 28.1%. In addition, the growth inhibition was 1% in experiment [5] (setting [7]); 78% (active) in experiment [5] (setting [8]); 39.6% in experiment [5] (at 50.0 µM); 7% in experiment [6] (setting [7]); 74% (active) in experiment [6] (setting [8]); 38.5% in experiment [6] (at 50.0 µM).
Regarding `Cc1ccc(NC(=O)CSC(N)=O)cc1`, the growth inhibition in experiment [1] (setting [7]) was 4%; in experiment [1] (setting [8]), 92% (active); in experiment [1] (at 50.0 µM), 97.5% (active); in experiment [2] (setting [7]), 4%; in experiment [2] (setting [8]), 96% (active); in experiment [2] (at 50.0 µM), 98.5% (active). Further, the growth inhibition in experiment [3] (setting [7]) is 3%; in experiment [3] (setting [8]), 94% (active); in experiment [3] (at 50.0 µM), 99.1% (active); in experiment [4] (setting [7]), 2%; in experiment [4] (setting [8]), 94% (active); in experiment [4] (at 50.0 µM), 97.5% (active). The growth inhibition was 4% in experiment [5] (setting [7]); 96% (active) in experiment [5] (setting [8]); 97.8% (active) in experiment [5] (at 50.0 µM); 2% in experiment [6] (setting [7]); 94% (active) in experiment [6] (setting [8]); 97.7% (active) in experiment [6] (at 50.0 µM).
Consider `Nc1ccc(-c2nc3ccccc3s2)cc1Br`, for which the growth inhibition in experiment [1] (setting [7]) was 33%; in experiment [1] (setting [8]), 74% (active); in experiment [1] (at 50.0 µM), 8%; in experiment [2] (setting [7]), 24%; in experiment [2] (setting [8]) it was 77% (active); in experiment [2] (at 50.0 µM), 18.8%. Also, the growth inhibition in experiment [3] (setting [7]) is 31%; in experiment [3] (setting [8]) it was 97% (active); in experiment [3] (at 50.0 µM), 21.1%; in experiment [4] (setting [7]), 27%; in experiment [4] (setting [8]) it was 63%; in experiment [4] (at 50.0 µM), 10.8%. Besides, the growth inhibition in experiment [5] (setting [7]) was 28%; in experiment [5] (setting [8]) it was 96% (active); in experiment [5] (at 50.0 µM), 52%; in experiment [6] (setting [7]), 34%; in experiment [6] (setting [8]), 88% (active); in experiment [6] (at 50.0 µM) it was 55.9%.
Take `CC[N+]1(C)CCC(O)(/C=C/c2ccccc2)C(C(=O)/C=C/c2ccccc2)C1` (stereo not given): the growth inhibition in experiment [1] (setting [7]) is 7%; in experiment [1] (setting [8]), 98% (active); in experiment [1] (at 50.0 µM) it was 99.3% (active); in experiment [2] (setting [7]), 11%; in experiment [2] (setting [8]) it was 99% (active); in experiment [2] (at 50.0 µM) it was 99.7% (active). Also, the growth inhibition in experiment [3] (setting [7]) is 12%; in experiment [3] (setting [8]), 54%; in experiment [3] (at 50.0 µM), 99.2% (active); in experiment [4] (setting [7]) it was 8%; in experiment [4] (setting [8]), 98% (active); in experiment [4] (at 50.0 µM), 83% (active). The growth inhibition in experiment [5] (setting [7]) is 7%; in experiment [5] (setting [8]) it was 99% (active); in experiment [5] (at 50.0 µM), 99.3% (active); in experiment [6] (setting [7]), 11%; in experiment [6] (setting [8]), 99% (active); in experiment [6] (at 50.0 µM), 99.3% (active).
For the compound `CC(C)c1ccc(S(=O)(=O)c2ccc([N+](=O)[O-])cc2[N+](=O)[O-])cc1`, the growth inhibition in experiment [1] (setting [7]) is 98% (active); in experiment [1] (setting [8]), 91% (active); in experiment [1] (at 50.0 µM), 93.8% (active); in experiment [2] (setting [7]) it was 100% (active); in experiment [2] (setting [8]) it was 97% (active); in experiment [2] (at 50.0 µM), 96.5% (active). The growth inhibition in experiment [3] (setting [7]) is 100% (active); in experiment [3] (setting [8]) it was 97% (active); in experiment [3] (at 50.0 µM), 96.8% (active); in experiment [4] (setting [7]) it was 76% (active); in experiment [4] (setting [8]), 94% (active); in experiment [4] (at 50.0 µM), 94.5% (active). In addition, the growth inhibition in experiment [5] (setting [7]) is 95% (active); in experiment [5] (setting [8]), 96% (active); in experiment [5] (at 50.0 µM), 96.2% (active); in experiment [6] (setting [7]) it was 99% (active); in experiment [6] (setting [8]) it was 95% (active); in experiment [6] (at 50.0 µM), 96.2% (active).
In the case of `CC(=O)N1c2ccccc2C2=NN=C(N(C)C)SC21` (stereo not given), the growth inhibition in experiment [1] (setting [7]) was 6%; in experiment [1] (setting [8]), 98% (active); in experiment [1] (at 50.0 µM), 85.3% (active); in experiment [2] (setting [7]), -15%; in experiment [2] (setting [8]), 98% (active); in experiment [2] (at 50.0 µM), 90% (active). Further, the growth inhibition in experiment [3] (setting [7]) is 0%; in experiment [3] (setting [8]), 98% (active); in experiment [3] (at 50.0 µM) it was 83.8% (active); in experiment [4] (setting [7]), -20%; in experiment [4] (setting [8]) it was 97% (active); in experiment [4] (at 50.0 µM) it was 83.8% (active). Besides, the growth inhibition in experiment [5] (setting [7]) was -14%; in experiment [5] (setting [8]), 99% (active); in experiment [5] (at 50.0 µM) it was 87.3% (active); in experiment [6] (setting [7]), 1%; in experiment [6] (setting [8]), 97% (active); in experiment [6] (at 50.0 µM), 80.5% (active).
